Screening results (PubChem BioAssay)
OPRM1-OPRD1 inv = inverse agonists of MOR-DOR heterodimerization, primary screen, cell-based, luminescence | actives 0.21% (n = 340,000) | inhibition, % at 9.3 µM | cell-based MOR-DOR heterodimer luminescence, inverse agonism; in the data active means inhibition above about 22%, passing the limit was not always enough;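 further: 0% = cells with DMSO and 100% = wells without cells with DMSO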
Target sequence (P35372 whole entry, looked up): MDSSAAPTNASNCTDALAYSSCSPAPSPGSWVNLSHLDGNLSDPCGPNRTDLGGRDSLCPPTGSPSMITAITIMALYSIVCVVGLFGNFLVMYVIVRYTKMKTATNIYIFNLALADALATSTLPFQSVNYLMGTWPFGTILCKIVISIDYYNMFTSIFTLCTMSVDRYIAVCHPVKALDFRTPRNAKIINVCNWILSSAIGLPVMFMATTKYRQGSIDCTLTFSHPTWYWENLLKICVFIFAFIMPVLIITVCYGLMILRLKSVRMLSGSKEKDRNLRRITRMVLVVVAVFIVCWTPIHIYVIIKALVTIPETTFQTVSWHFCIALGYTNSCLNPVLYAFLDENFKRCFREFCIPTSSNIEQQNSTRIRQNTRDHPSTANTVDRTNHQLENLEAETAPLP
Target sequence (P41143 whole entry, looked up): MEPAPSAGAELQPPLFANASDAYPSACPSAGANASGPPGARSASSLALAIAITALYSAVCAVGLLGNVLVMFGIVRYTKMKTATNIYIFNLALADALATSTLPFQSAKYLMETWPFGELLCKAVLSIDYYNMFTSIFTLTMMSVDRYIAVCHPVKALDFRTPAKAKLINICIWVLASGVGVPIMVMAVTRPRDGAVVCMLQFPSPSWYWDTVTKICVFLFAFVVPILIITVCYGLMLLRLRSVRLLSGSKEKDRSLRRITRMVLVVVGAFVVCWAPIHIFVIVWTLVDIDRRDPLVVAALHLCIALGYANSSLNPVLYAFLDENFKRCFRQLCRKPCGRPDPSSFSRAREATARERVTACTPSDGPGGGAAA
OPRM1-OPRD1 ag = agonists of OPRM1-OPRD1 heterodimerization, primary screen, cell-based, luminescence. Mu-type opioid receptor (Homo sapiens) + Delta-type opioid receptor (Homo sapiens), …. cells. activation, % at 9.3 µM. actives 0.3% (n = 340,000); in the data active means activation above about 18%;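 further: 0% = vehicle-treated cells and 100% = reference agonist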
HTR5A inv ag = HTR5A inverse agonists in luminescence cell assay, primary screen, counter-screen for OPRM1-OPRD1 heterodimer inverse agonist project, full-deck HTS. 5-hydroxytryptamine receptor 5A (Homo sapiens), P47898. HTR5A cell line, inverse agonism. inhibition, % at 9.3 µM. actives 0.083% (n = 340,000). AID 504634, 2011; in the data active means inhibition mostly above about 23%, no sharp cut-off; inactive means mostly below about 18%;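 further: 0% = cells with DMSO and 100% = no-cell wells with DMSO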
HTR5A ag = HTR5A agonists in luminescence cell assay, primary screen, counter-screen for OPRM1-OPRD1 heterodimer agonist project, full-deck HTS; actives 0.61% (n = 340,000); activation, % at 9.3 µM; 5-hydroxytryptamine receptor 5A (Homo sapiens), P47898; cell-based; in the data active means activation mostly above about 9.5%, no sharp cut-off; inactive means mostly below about 7.6%;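 further: 0% = cells with vehicle only and 100% = reference agonist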
The depositor's hits bear a star. Sampled rows, rich in hits. Any-hit rate of the full collection: about 1.1%.

SMILES	OPRM1-OPRD1 inv	OPRM1-OPRD1 ag	HTR5A inv ag	HTR5A ag
O=C(N/N=C/c1ccc([N+](=O)[O-])cc1)c1cc(-c2ccc3c(c2)OCO3)n[nH]1	2.2	-0.4	-8.4	13.1*
CCn1c(SCC(=O)NCC2CCCO2)nc2c([nH]c3ccccc32)c1=O (stereo not given)	-0.6	0.2	8.0	1.1
CCOC(=O)/C=C1\SCC(=O)N1CC(=O)Nc1ccc(OC)c(OC)c1	7.3	-1.3	-14.7	2.5
CCCOc1ccc(/C=C/C(=O)NC2CCCCC2)cc1	-21.3	3.9	26.4	-2.9
Cc1noc(C)c1Cc1ccc(O)cc1	17.3	-3.0	-4.3	14.2*
Cc1cc(NC(=O)CSc2nnc(-c3c[nH]c4ccccc34)n2-c2ccc(Cl)cc2)no1	-112.0	20.7*	-27.5	13.5*
CCOC(=O)/C(=C\c1cccnc1)C(=O)c1cc(C(C)=O)c(Nc2ccccc2)s1	32.7*	-5.5	24.1	-7.1
CN(Cc1ccn[nH]1)C(=O)C1CCC(=O)N(Cc2cccc(C(F)(F)F)c2)C1 (stereo not given)	-1.6	0.3	-0.9	0.2
Cc1cc(C(=O)COC(=O)c2ccc(O)cc2)c(C)n1CC1COc2ccccc2O1 (stereo not given)	-11.5	2.2	-42.8	12.3*
Cc1c(C(=O)N(C)C)sc2nc(-c3ccccn3)[nH]c(=O)c12	16.0	-3.2	-8.7	3.4
O=C1c2ccccc2C(=O)N1CC1c2ccccc2CCN1C(=O)C1CCCCC1 (stereo not given)	-20.5	3.3	-3.8	1.4
Clc1ccccc1CN1CCN(CCCc2ccccc2)CC1	-42.0	9.0	6.8	-2.5
O=C(N/N=C/c1ccccn1)c1ccc(NC(=O)c2ccc(F)cc2)cc1	-79.8	12.8	-24.0	13.7*
CCN1/C(=C/c2ccc3ccccc3[n+]2CC)C=Cc2ccccc21	32.5	-5.8	43.4*	-12.2
CCCCc1nc2cc(C(=O)N3CCCC(OCCC)C3)ccc2o1 (stereo not given)	3.7	-0.7	-3.1	-0.2
COC(=O)c1cc(C)nc2c1C(=O)C(=O)C=C2N1CCOCC1	-122.9	25.7*	-21.6	5.8
CC(=O)c1cccc(NC(=O)COC(=O)c2ccccc2C)c1	1.1	-0.1	1.1	4.3
Cc1cc(C)n(-c2ccnc3cc(Cl)ccc23)n1	2.1	-0.4	2.5	-0.6
O=C(Cn1c(=O)n(-c2ccc(F)cc2)c(=O)c2sccc21)NC1CCCCC1	13.8	-2.7	20.7	12.2*
COc1ccc(C)c2sc(N(CCCN(C)C)C(=O)c3ccc(S(=O)(=O)N4CCc5ccccc5C4)cc3)nc12	-148.2	30.4*	-18.5	21.4*
Cc1nn(CCC(=O)NNC(=S)Nc2ccc([N+](=O)[O-])cc2)c(C)c1[N+](=O)[O-]	24.1	-4.5	7.9	0.0
CCC(=O)Nc1nc2ccccc2n1Cc1ccc(Cl)cc1	1.6	-0.4	-38.1	13.9*
O=C(/C=C/c1cccnc1)c1ccc(F)c(F)c1	9.0	-1.7	-4.0	1.4
COc1ccc(C(=O)C(CCC(CNC(C)(C)C)C(=O)c2ccc(OC)cc2)CNC(C)(C)C)cc1 (stereo not given)	-7.7	1.2	-38.0	12.7*
O=C(Nc1ccc(Cl)c(Cl)c1)N(CCCN1CCOCC1)Cc1cccnc1	6.4	-1.2	-16.1	7.1
SMILES	OPRM1-OPRD1 inv	OPRM1-OPRD1 ag	HTR5A inv ag	HTR5A ag
N#CNC(=Nc1ccccc1)SCc1ccc(C(=O)O)cc1	6.3	-1.1	-5.6	2.2
C=CCN(CC=C)Cc1c(O)ccc2c1oc(=O)c1ccccc12	44.8*	-7.6	32.0	-8.0
Cc1ccc(C2(c3noc(CN(C)Cc4cnn(C)c4)n3)CCCC2)cc1	2.8	-0.5	30.8	1.2
O=C(CSc1ccc2c(c1)OCCO2)Nc1ccc(Cl)cn1	-5.4	1.1	0.5	-0.2
COc1ccc(OCCCC(=O)N(C)CC(=O)Nc2c(C)cccc2C)cc1	11.8	-2.4	3.3	-1.3
Cc1cc(C(=O)COC(=O)c2ccc3c(c2)OCO3)c(C)n1CC1CCCO1 (stereo not given)	5.0	-1.0	-4.6	1.6
Cc1ccc(Nc2c(-c3ccccn3)nc3cccc(C)n23)cc1	34.1*	-6.7	-3.1	-4.5
CCCCN(CC)C(=O)c1cc2c(=O)[nH]c3ccc(C)cc3c2s1	-10.5	2.4	-4.3	1.2
Cc1cc(C)c(NC(=O)COC(=O)Cc2cccs2)c(C)c1	4.8	-0.9	-22.9	-0.2
CN(Cc1ccccc1)C(=O)CCCn1c(=O)[nH]c2cc(Cl)ccc2c1=O	5.7	-1.2	13.4	13.4*
COc1cccc(C=NNc2nc3ccccc3s2)c1OC	-29.9	5.7	-39.6	9.7*
CCCC(=O)N1CCN(Cc2ccc3c(c2)OCO3)CC1	1.3	-0.2	6.0	-1.8
CCN(c1ccccc1)S(=O)(=O)c1ccc2c(c1)CCCN2C(C)=O	5.5	-1.1	15.4	10.8*
Cc1cc(-c2ccccc2)nc(N/N=C/c2ccc(O)cc2)n1	-2.3	0.4	-18.9	3.5
O=C(O)CC(Cc1ccc(Br)cc1)C(=O)Nc1ccccc1 (stereo not given)	4.5	-1.0	0.6	-0.2
CCCCN(Cc1ccco1)C(=O)c1cc2c(=O)[nH]c3ccc(C)cc3c2s1	-108.2	19.7*	-46.6	15.9*
O=C(CSc1ccc2c(c1)OCCO2)Nc1ccc(Br)cn1	7.4	-1.3	-19.4	10.9*
COc1ccc(Oc2ncc(CN3CCN(c4ccccc4)CC3)s2)cc1	-46.6	8.3	-37.7	10.5*
O=C(N/N=C1\CCS(=O)(=O)c2ccc(F)cc21)c1ccc(O)cc1	8.4	-1.6	-17.9	1.1
O=C(Cn1c(=O)n(CCC(=O)N2CCCCC2)c(=O)c2sccc21)NCc1ccccc1	12.1	-2.2	-8.3	12.6*
CCOC(=O)CSc1nnc(Cn2c(=O)sc3ccccc32)n1C	4.0	-0.8	-29.3	10.6*
Nc1n[nH]c(=S)n1/N=C1/C(=O)Nc2ccccc21	7.4	-1.4	3.3	-1.1
COc1cc2c(cc1OC)CN(CC(=O)Nc1ccc(C)c(C)c1)CC2	16.3	-2.8	-1.8	0.5
Cc1cc(C)c(C#N)c(SCC(=O)c2ccccc2)n1	12.1	-1.9	-2.6	5.3
CCN(c1cccc(C)c1)S(=O)(=O)c1ccc2c(c1)CCCN2C(C)=O	5.4	-1.0	-17.5	1.4
COc1ccc(C)cc1NC(=O)CSc1nnc(-c2cc3cccc(OC)c3o2)n1N	9.3	-2.2	3.5	12.8*
Cc1cc(C)c(C#N)c(SCC(O)CS(=O)(=O)Cc2ccccc2)n1 (stereo not given)	-1.3	0.2	-5.0	12.1*
Cc1ccc(OCCN2C(=O)C(=O)c3cc(C)ccc32)cc1	23.2	-4.4	7.1	0.2
COC(=O)/C(C#N)=C/c1c(N2CCN(Cc3ccc4c(c3)OCO4)CC2)nc2c(C)cccn2c1=O	8.9	-1.7	29.5	-2.5
N#C/C(=C(\O)Cc1ccccc1)c1nc2ccccc2[nH]1	10.5	-2.5	-7.1	0.4
